An excerpt weighted towards active compounds, which were near 3.5% of everything screened.
MITF primary: human MITF inhibition, primary screen. AlphaScreen MITF homodimerization, bead proximity signal. 650,000 compounds, 0.91% hits. inhibition, % at 2.6 µM. O75030; in the data active = inhibition above about 50%
GPR151 activ: activates the human receptor GPR151; PathHunter beta-arrestin GPR151 cells, luminescence; Q8TDV0; 650,000 compounds, 1% hits; activation, % at 11.2 µM; AID 1508602; in the data active = activation above about 4.9%
Target sequence (Q8TDV0 whole entry, looked up): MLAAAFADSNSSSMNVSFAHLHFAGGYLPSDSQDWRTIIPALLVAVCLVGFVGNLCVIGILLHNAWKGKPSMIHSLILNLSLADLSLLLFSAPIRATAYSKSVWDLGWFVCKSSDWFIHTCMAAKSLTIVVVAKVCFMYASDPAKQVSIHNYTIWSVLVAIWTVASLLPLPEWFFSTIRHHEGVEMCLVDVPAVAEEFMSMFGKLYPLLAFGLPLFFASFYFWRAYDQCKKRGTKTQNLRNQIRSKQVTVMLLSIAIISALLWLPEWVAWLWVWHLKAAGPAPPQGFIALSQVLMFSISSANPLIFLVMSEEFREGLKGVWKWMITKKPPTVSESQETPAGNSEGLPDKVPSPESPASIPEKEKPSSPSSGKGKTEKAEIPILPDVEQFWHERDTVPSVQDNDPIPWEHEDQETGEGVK
FBW7 activator: activators of human E3 ligase FBW7. Q969H0. AlphaScreen FBW7–phospho-cyclin E peptide binding, activator screen. normalized activity (activation), % at 26.1 µM. 650,000 compounds, 0.13% hits. AID 1259310; in the data active = normalized activity above about 1.9%;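 also: purified mutant Fbw7 with reduced substrate affinity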
TEAD-YAP block: TEAD-YAP interaction inhibition. HEK-TIYL cells, TEAD-Gal4/YAP UAS-luciferase luminescence. inhibition, % at 9.12 µM. 640,000 compounds, 1.4% hits. AID 1259422; in the data active = inhibition above about 32%
Numbers stand for hits.

Screening CC(C)NC(=S)NC(=O)c1ccco1 returned MITF primary inactive, GPR151 activ inactive, FBW7 activator inactive and TEAD-YAP block inactive.
`Cc1ccc(C)c(OCC(=O)Nc2ccccc2C(N)=O)c1C` gave MITF primary inactive, GPR151 activ inactive, FBW7 activator inactive and TEAD-YAP block 48.
CC(C)=CCC/C(C)=C/CC(C)(C)CNCCN1CCNCC1 was read as MITF primary inactive, GPR151 activ inactive, FBW7 activator inactive and TEAD-YAP block 58.1.
Screening CCOc1cc(C2C(C#N)=C(N)Oc3cc4c(cc32)OCO4)cc(Br)c1OC (configuration not stated) returned MITF primary inactive, GPR151 activ inactive, FBW7 activator inactive and TEAD-YAP block 56.9.
`c1ccc(-n2ncc3c(N4CCOCC4)ncnc32)cc1` gave MITF primary inactive, GPR151 activ inactive, FBW7 activator inactive and TEAD-YAP block 70.
`O=c1oc(-c2cccnc2)nn1CCN1CCCCC1` gave MITF primary inactive, GPR151 activ inactive, FBW7 activator inactive and TEAD-YAP block inactive.
`CC1=C([N+](=O)[O-])CS(=O)(=O)/C1=C\c1ccccc1` gave MITF primary inactive, GPR151 activ inactive, FBW7 activator inactive and TEAD-YAP block inactive.
Screening Cc1cc(C(=O)CSc2nnc(N)s2)c(C)n1Cc1cccs1 returned MITF primary inactive, GPR151 activ inactive, FBW7 activator inactive and TEAD-YAP block 58.
For C[C@]12CCCCC1CCC1C2CC[C@]2(C)C(N)CCC12 (some centres not stated) the results were MITF primary inactive, GPR151 activ inactive, FBW7 activator inactive and TEAD-YAP block inactive.
For O=C(/C=C/c1cccs1)NC(=S)NNC(=O)c1ccccc1O the results were MITF primary inactive, GPR151 activ inactive, FBW7 activator inactive and TEAD-YAP block 81.
For Cc1ccc(C)c(OCC(=O)N/N=C\c2cccn2C)c1 the results were MITF primary inactive, GPR151 activ inactive, FBW7 activator inactive and TEAD-YAP block inactive.
For O=C(Nc1ccc(F)cc1F)C1c2ccccc2Oc2ccccc21 the results were MITF primary inactive, GPR151 activ inactive, FBW7 activator inactive and TEAD-YAP block inactive.
Screening O=C(CC1C(=O)NCCN1Cc1ccc2ccccc2c1)NC1(c2ccccc2)CC1 (configuration not stated) returned MITF primary inactive, GPR151 activ inactive, FBW7 activator inactive and TEAD-YAP block inactive.
`CSC(Nc1ccc(Br)cc1)=C(C#N)C#N` gave MITF primary inactive, GPR151 activ inactive, FBW7 activator inactive and TEAD-YAP block 38.
CCC(C)N(CC(=O)Nc1cccc(C)c1C)C(=O)CCl (configuration not stated) was read as MITF primary inactive, GPR151 activ inactive, FBW7 activator inactive and TEAD-YAP block 69.
For COc1ccc([C@@H]2CN(C(=O)Cc3ccccc3F)C[C@H]2C(=O)O)cc1 the results were MITF primary inactive, GPR151 activ inactive, FBW7 activator inactive and TEAD-YAP block inactive.
NC(=S)c1cccc(NC(=O)CN2CCOCC2)c1 was read as MITF primary inactive, GPR151 activ inactive, FBW7 activator inactive and TEAD-YAP block inactive.
Screening Cc1cc(OS(C)(=O)=O)c2c(-c3ccccc3)cc(=O)oc2c1 returned MITF primary inactive, GPR151 activ inactive, FBW7 activator inactive and TEAD-YAP block inactive.
CC(C)=CCC/C(C)=C\CSc1nnc(-c2ccncc2)o1 was read as MITF primary inactive, GPR151 activ inactive, FBW7 activator inactive and TEAD-YAP block inactive.
For Oc1ccc(C2=Nn3c(nnc3-c3ccccc3Br)SC2)cc1O the results were MITF primary inactive, GPR151 activ inactive, FBW7 activator inactive and TEAD-YAP block 52.
O=C(CSc1nccc(=O)[nH]1)c1ccc(O)c(O)c1 was read as MITF primary 55, GPR151 activ inactive, FBW7 activator inactive and TEAD-YAP block inactive.
For CCOC(=O)C1CCN(C(=O)COC(=O)c2cc(O)c(O)c(O)c2)CC1 the results were MITF primary 90, GPR151 activ inactive, FBW7 activator inactive and TEAD-YAP block inactive.
Screening O=C(N/N=C/c1cc([N+](=O)[O-])ccc1O)c1ccccc1O returned MITF primary 87, GPR151 activ inactive, FBW7 activator inactive and TEAD-YAP block inactive.
`CC(C)Oc1ccc(NC(=O)c2cccc(Cl)c2)cc1` gave MITF primary inactive, GPR151 activ inactive, FBW7 activator inactive and TEAD-YAP block inactive.
N#CC1=C2SCC(O)(c3ccccc3)N2C(=O)CC1c1ccccc1F (configuration not stated) was read as MITF primary inactive, GPR151 activ inactive, FBW7 activator inactive and TEAD-YAP block inactive.
`O=Cc1ccccc1OCC(=O)Nc1ccccc1` gave MITF primary inactive, GPR151 activ inactive, FBW7 activator inactive and TEAD-YAP block 32.5.
`CC(=O)Nc1ccc(Nc2cc(N3CCN(c4ccccn4)CC3)nc(N)n2)cc1` gave MITF primary inactive, GPR151 activ inactive, FBW7 activator inactive and TEAD-YAP block inactive.
For CCCc1cnc2c(c1SCc1ccc(C)cc1)c(=O)n(C)c(=O)n2C the results were MITF primary inactive, GPR151 activ inactive, FBW7 activator inactive and TEAD-YAP block inactive.
CCSCCOC(=O)C1=C(C)NC(=O)NC1c1cccc2ccccc12 (configuration not stated) was read as MITF primary inactive, GPR151 activ inactive, FBW7 activator inactive and TEAD-YAP block inactive.
`CC(C)(C)c1ccc(Oc2c(C(F)(F)F)oc3cc(OC(=O)c4cccs4)ccc3c2=O)cc1` gave MITF primary inactive, GPR151 activ inactive, FBW7 activator inactive and TEAD-YAP block 94.
Screening COc1ccc(-c2nc(NCc3cccc(C(F)(F)F)c3)nc(OC)n2)cc1 returned MITF primary inactive, GPR151 activ inactive, FBW7 activator inactive and TEAD-YAP block inactive.
`CCCn1c(=NC(=O)C(C)(C)C)c(C(=O)OCC)cc2c(=O)n3ccccc3nc21` gave MITF primary inactive, GPR151 activ inactive, FBW7 activator inactive and TEAD-YAP block inactive.
CC(=O)c1cccc(NC(=O)/C(=C/c2ccccc2)NC(=O)c2ccccc2)c1 was read as MITF primary inactive, GPR151 activ inactive, FBW7 activator inactive and TEAD-YAP block inactive.
Screening O=C(NN1C(=O)CCC1=O)c1ccccc1O returned MITF primary inactive, GPR151 activ inactive, FBW7 activator inactive and TEAD-YAP block 47.
c1ccc(Nc2cc(NCCOc3ccccc3)ncn2)cc1 was read as MITF primary inactive, GPR151 activ inactive, FBW7 activator inactive and TEAD-YAP block inactive.
Oc1ccc(CCNc2cc(Nc3ncccn3)ncn2)cc1 was read as MITF primary inactive, GPR151 activ inactive, FBW7 activator inactive and TEAD-YAP block 42.
For FC(F)(F)c1cc(Cn2c3ccccc3c3nc4ccccc4nc32)cc(C(F)(F)F)c1 the results were MITF primary inactive, GPR151 activ inactive, FBW7 activator 2.4 and TEAD-YAP block inactive.
